Experimental data published in PubChem BioAssay AID1159580 (chemical genetic matrix, 2015).
About 2,000 (36%) of roughly 5,500 compounds were called active. Another 18% or so got no clear call; they are omitted. Rule as the data show it: active = normalized growth mostly below about 0.91 (no sharp cut-off); inconclusive = no clear call, values can overlap the other calls; inactive = mostly above about 0.92. The list shows a part of the results.

Test: chemical genetic growth profiling, strain panel (AID 1159580);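 also: tested at 20 µM; growth read once vehicle control cultures reached saturation at 30 °C; 1 = growth at the plate median or of vehicle wells; lower values mean less growth of the strain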
Conditions: S. cerevisiae deletion strains, growth OD

Measured: normalized growth

C[C@@H]1O[C@H](C[N+](C)(C)C)C[C@H]1O
inactive: locus YAL013W, strain DEP1, stronger effect = lower value 1.01 | locus YAL040C, strain CLN3, stronger effect = lower value 1 | locus YCL061C, strain MRC1 (second series), stronger effect = lower value 1.01 | locus YDR363W, strain ESC2, stronger effect = lower value 0.993 | locus YER002W, strain NOP16, stronger effect = lower value 1.02 | locus YMR263W, strain SAP30, stronger effect = lower value 1.01 | locus YNL128W, strain TEP1, stronger effect = lower value 1 | locus YNL153C, strain GIM3, stronger effect = lower value 1.02 | locus YNL175C, strain NOP13, stronger effect = lower value 1.01 | locus YNL197C, strain WHI3, stronger effect = lower value 1.01 | locus YNL224C, strain SQS1, stronger effect = lower value 1.01 | locus YOR083W, strain WHI5 (second series), stronger effect = lower value 1.01 | locus YPL241C, strain CIN2, stronger effect = lower value 1.01

CC(C)CCCC1(C)C=Cc2c(O)c3c(c(CCC(C)C)c2O1)OC12C(CC4CC1C(C)(C)OC2(CCC(C)C(=O)O)C4O)C3=O (stereo not drawn)
inactive: locus YAL021C, strain ccr4, stronger effect = lower value 1 | locus YAL026C, strain drs2, stronger effect = lower value 0.991 | locus YAL030W, strain snc1, stronger effect = lower value 1 | locus YBL061C, strain skt5, stronger effect = lower value 0.996 | locus YBR009C, strain hhf1, stronger effect = lower value 0.992 | locus YBR023C, strain chs3, stronger effect = lower value 0.998 | locus YBR171W, strain sec66, stronger effect = lower value 0.991 | locus YBR231C, strain swc5, stronger effect = lower value 0.997 | locus YBR279W, strain paf1, stronger effect = lower value 0.994 | locus YCL011C, strain gbp2, stronger effect = lower value 0.994 | locus YCL016C, strain dcc1, stronger effect = lower value 0.989 | locus YCL061C, strain MRC1, stronger effect = lower value 0.986 | locus YCL069W, strain vba3, stronger effect = lower value 0.998 | locus YCR088W, strain abp1, stronger effect = lower value 0.997 | locus YDL005C, strain med2, stronger effect = lower value 0.985 | locus YDL040C, strain nat1, stronger effect = lower value 0.995 | locus YDR001C, strain nth1, stronger effect = lower value 0.998 | locus YDR069C, strain doa4, stronger effect = lower value 0.988 | locus YDR159W, strain sac3, stronger effect = lower value 0.991 | locus YDR195W, strain ref2 1.01 | locus YDR297W, strain sur2, stronger effect = lower value 0.998 | locus YDR334W, strain swr1, stronger effect = lower value 0.975 | locus YDR335W, strain msn5, stronger effect = lower value 0.995 | locus YDR392W, strain spt3, stronger effect = lower value 0.925 | locus YEL003W, strain gim4, stronger effect = lower value 0.982 | locus YEL037C, strain rad23, stronger effect = lower value 1.03 | locus YEL061C, strain CIN8 (second series), stronger effect = lower value 0.996 | locus YER015W, strain faa2, stronger effect = lower value 1 | locus YER016W, strain bim1, stronger effect = lower value 0.99 | locus YER111C, strain swi4, stronger effect = lower value 1.02 | locus YER155C, strain BEM2 (second series), stronger effect = lower value 1.01 | locus YFR010W, strain ubp6, stronger effect = lower value 0.986 | locus YGL167C, strain pmr1, stronger effect = lower value 0.988 | locus YGL173C, strain kem1, stronger effect = lower value 0.991 | locus YGL227W, strain vid30, stronger effect = lower value 1.01 | locus YGL240W, strain doc1, stronger effect = lower value 0.979 | locus YGL253W, strain hxk2, stronger effect = lower value 1 | locus YHR013C, strain ard1, stronger effect = lower value 1.02 | locus YHR027C, strain rpn1, stronger effect = lower value 1 | locus YHR030C, strain SLT2, stronger effect = lower value 0.966 | locus YHR079C, strain IRE1, stronger effect = lower value 0.971 | locus YHR142W, strain chs7, stronger effect = lower value 1.01 | locus YJL092W, strain hpr5, stronger effect = lower value 0.988 | locus YJL095W, strain BCK1 (second series), stronger effect = lower value 1 | locus YJL095W, strain BCK1, stronger effect = lower value 0.987 | locus YJL115W, strain asf1, stronger effect = lower value 0.996 | locus YJL129C, strain trk1, stronger effect = lower value 0.958 | locus YJL154C, strain vps35, stronger effect = lower value 0.994 | locus YJL164C, strain tpk1, stronger effect = lower value 0.982 | locus YJL166W, strain qcr8, stronger effect = lower value 0.996 | locus YJL187C, strain SWE1, stronger effect = lower value 0.997 | locus YJR066W, strain TOR1, stronger effect = lower value 0.919 | locus YKL160W, strain elf1, stronger effect = lower value 1 | locus YKR026C, strain gcn3, stronger effect = lower value 1 | locus YKR091W, strain srl3, stronger effect = lower value 0.998 | locus YLL001W, strain dnm1, stronger effect = lower value 1 | locus YLL026W, stronger effect = lower value 0.997 | locus YLL041C, strain sdh2, stronger effect = lower value 0.995 | locus YLR027C, strain aat2, stronger effect = lower value 0.999 | locus YLR113W, strain HOG1, stronger effect = lower value 0.941 | locus YLR221C, strain rsa3, stronger effect = lower value 0.989 | locus YLR258W, strain gsy2, stronger effect = lower value 0.998 | locus YLR262C, strain YPT6 (second series), stronger effect = lower value 0.919 | locus YLR320W, strain mms22, stronger effect = lower value 0.99 | locus YLR342W, strain FKS1, stronger effect = lower value 1 | locus YLR357W, strain rsc2, stronger effect = lower value 1.04 | locus YLR370C, strain arc18, stronger effect = lower value 0.999 | locus YLR384C, strain iki3, stronger effect = lower value 0.992 | locus YML120C, strain ndi1, stronger effect = lower value 0.997 | locus YMR058W, strain fet3, stronger effect = lower value 0.986 | locus YMR125W, strain sto1, stronger effect = lower value 0.991 | locus YMR129W, stronger effect = lower value 0.993 | locus YMR205C, strain PFK2, stronger effect = lower value 0.955 | locus YMR231W, strain pep5, stronger effect = lower value 0.986 | locus YNL071W, strain lat1, stronger effect = lower value 0.969 | locus YNL183C, strain NPR1, stronger effect = lower value 0.92 | locus YNL209W, strain ssb2, stronger effect = lower value 0.99 | locus YNL248C, strain rpa49, stronger effect = lower value 1.01 | locus YNL322C, strain KRE1 (second series), stronger effect = lower value 1.01 | locus YNR049C, strain mso1, stronger effect = lower value 1.01 | locus YOR001W, strain rrp6, stronger effect = lower value 0.983 | locus YOR070C, strain gyp1, stronger effect = lower value 0.995 | locus YOR080W, strain dia2, stronger effect = lower value 1 | locus YOR083W, strain WHI5, stronger effect = lower value 0.99 | locus YOR106W, strain vam3, stronger effect = lower value 0.996 | locus YOR231W, strain MKK1, stronger effect = lower value 0.964 | locus YOR265W, strain rbl2, stronger effect = lower value 1 | locus YOR270C, strain vph1, stronger effect = lower value 0.955 | locus YOR290C, strain snf2, stronger effect = lower value 0.995 | locus YPL051W, strain arl3, stronger effect = lower value 0.98 | locus YPL078C, strain atp4, stronger effect = lower value 1 | locus YPL106C, strain sse1, stronger effect = lower value 1 | locus YPL240C, strain hsp82, stronger effect = lower value 1.01 | locus YPL256C, strain CLN2, stronger effect = lower value 0.985
active: locus YDR137W, strain rgp1, stronger effect = lower value 0.815
